An excerpt weighted towards active compounds, which were near 21% of everything screened.
NS1 inh – influenza NS1 inhibition. Potency, µM (doses to about 46.1 µM). 270,000 compounds, 0.4% hits; also: actives are rising curves; nearly all actives have a fitted effect of over 50% in size
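OD600 was taken as the measure of yeast growth restored by compound in an NS1-expressing S. cerevisiae strain. Cells had been washed out of glucose medium and diluted 1:100 into galactose -URA medium, pH 6.0.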
CHX counter – affects cycloheximide protein synthesis inhibition readout, counter-screen; cell reporter, cycloheximide protein synthesis inhibition counterscreen; max response, %; 300,000 compounds, 12% hits; in the data active = max response mostly above about 13%, no sharp cut-off; inactive = mostly below about 14%; also: read at 38.3 µM for the half of the compounds with a filed dose
Pf growth 48h – P. falciparum growth inhibition at 48 hours (one generation) | Potency, µM (series often up to 28.7 µM), usual class: inhibitors | 310,000 compounds, 5.9% hits | P. falciparum luciferase growth in erythrocytes, 48 h; active = well fitted inhibition curve with a large enough effect; inconclusive = small, poorly fitted or top-dose-only effect, or another doubt; inactive = no such curve, though single readings can be large or run the other way
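Firefly luciferase activity from engineered P. falciparum reports growth; inhibitors lower the luminescent signal. Cultures contained 2% hematocrit erythrocytes at 0.1% final parasitemia.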
Shiga inhibitor – inhibitors of Shiga toxin in Vero cells. Vero cells, Shiga toxin protein synthesis inhibition reporter. 290,000 compounds, 9.2% hits. inhibition, % at 38.7 µM. AID 2315; in the data active = inhibition mostly above about 28%, no sharp cut-off; inactive = mostly below about 43%
Pf growth 96h – P. falciparum growth inhibition at 96 hour, primary screen for plastid delayed-death inhibitors; P. falciparum luciferase reporter growth, 96 h; Potency, µM (doses to about 28.7 µM), actives largely listed as inhibitors; 320,000 compounds, 6.9% hits; active = well fitted inhibition curve with a large enough effect; inconclusive = small, poorly fitted or top-dose-only effect, or another doubt; inactive = no such curve, though single readings can be large or run the other way
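Compounds incubated with erythrocytes infected by luciferase-expressing P. falciparum (2% hematocrit, 0.05% parasitemia final) for 96 hours, 37 C in 5% CO2. Growth inhibition scored as decreased luciferase luminescence.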
NS1 inh valid – influenza NS1 function inhibition validation; shares compounds with NS1 inh; influenza NS1 function cell assay, 15-point titration; activity change, negative = inhibition, % at 32.9 µM; 1,400 tested, under 10 active; AID 492980
PR8 titer – influenza NS1 inhibitors: inhibition of influenza A/PR/8/34 replication; virus titer (log TCID50), log10 TCID50 at 5 µM; MDCK infected influenza A/PR/8/34, virus titer TCID50; hits give low values; shares compounds with NS1 inh; AID 504647; 95 compounds, 30% hits; call rule not given here
Of the large screens only hits and unclear results are named; the others gave an inactive call (follow-up assays come after a bar, where shown); ! = repeats disagree. Unless noted, calls follow the shape of the full dose curve.

O=[N+]([O-])c1ccc(N2CCN(S(=O)(=O)c3ccccc3[N+](=O)[O-])CC2)cc1NCc1cccnc1	NS1 inh 14µM, Pf growth 48h 8.3µM, Pf growth 96h 10µM | NS1 inh valid inactive
CCc1nccn1S(=O)(=O)c1cc(OC)ccc1OC	none
CCc1ccc2c(c1)C(=O)C[C@]1(CCC[C@H](C)C1)O2	Pf growth 48h inconclusive (no result: NS1 inh, CHX counter, Shiga inhibitor)
COc1ccc(N=C2SC(CC(=O)Nc3ccccc3)C(=O)N2CCN2CCOCC2)cc1 (configuration not stated)	none (no result: NS1 inh)
Cc1ccccc1C(=O)N1CCc2cc(-c3nc(NC(=O)Cc4ccc5c(c4)OCO5)sc3C)ccc21	NS1 inh inconclusive, Pf growth 48h inconclusive | NS1 inh valid inactive
CCOC(=O)NC1(C(F)(F)F)NC(=O)N(C2CCCCC2)C1=O (configuration not stated)	none (no result: Pf growth 48h)
C#CCOCCOCCOCCNc1nc(N2CCN(C(=O)[C@H](CCCCN)n3cc(C(N)CO)nn3)CC2)nc(N2CCN(C(=O)[C@H](CCC(=O)O)n3cc(C(N)CC(C)C)nn3)CC2)n1 (some centres not stated)	none
Cc1cccc(NC(=O)c2sc3nc(-c4ccc(F)cc4)cn3c2C)n1	none
COC(=O)c1c(NC(=S)Nc2cc(OC)c(Cl)cc2OC)sc2c1CCCCC2	NS1 inh 11µM | NS1 inh valid inactive | PR8 titer inactive
Cc1ccc(-n2nc3c(c2NC(=O)/C=C\c2ccc4c(c2)OCO4)CSC3)c(C)c1	NS1 inh 8.9µM, Pf growth 48h inconclusive, Pf growth 96h 13µM | NS1 inh valid inactive
N#Cc1ccc(CN2CCN(C(=O)CN3C(=O)NC4(CCCC4)C3=O)CC2)cc1	none (no result: NS1 inh, CHX counter, Shiga inhibitor)
O=C(O)c1cc(-c2ccco2)nc2ccc(Br)cc12	NS1 inh 20µM!, Pf growth 96h inconclusive | NS1 inh valid inactive
Cc1cc(C)nc(/N=c2/ssnc2Cl)c1	none
COc1cc2c(cc1OC)/C(=C/C(=O)N1CCOCC1)NC(C)(C)C2	NS1 inh inconclusive, Pf growth 96h inconclusive | NS1 inh valid inactive
Cc1ccccc1S(=O)(=O)Nc1nc2ccccc2nc1N1CCc2ccccc2C1	NS1 inh 18µM, CHX counter 37, Shiga inhibitor 93 | NS1 inh valid inactive
Cc1cccc(C(=O)NN2C(=O)C3C(c4ccccc4)C=CC(c4ccccc4)C3C2=O)c1 (configuration not stated)	NS1 inh 3.2µM | NS1 inh valid inactive
Cc1occc1C(=O)NNC(=O)c1ccc(S(=O)(=O)N(C)C)cc1	none (no result: NS1 inh, CHX counter, Shiga inhibitor)
CNC(=O)c1c(Cl)cnn1-c1ccc(F)cc1	none
COc1ccc(-c2c(C)nc(N)nc2-c2ccc(OCc3ccc(C)cc3)cc2O)cc1OC	NS1 inh 3.2µM, Pf growth 48h inconclusive, Pf growth 96h inconclusive | NS1 inh valid inactive
CCN(CCCNC(=O)c1ccc(N2CCCC2=O)cc1)c1cccc(C)c1	Pf growth 48h inconclusive, Pf growth 96h inconclusive
CCCn1c(C)cc(/C=C(\C#N)C(=O)OCC(=O)NC(=O)NC(C)(C)C)c1C	NS1 inh 3.2µM (no result: Pf growth 96h) | NS1 inh valid inactive
Cc1nn(CC(=O)NCc2ccco2)c(C)c1[N+](=O)[O-]	none
CCC1=C(C[C@H]2NCCc3ccccc32)C[C@@H]2c3cc(OC)c(OC)cc3CCN2C1	none (no result: CHX counter, Pf growth 48h, Shiga inhibitor, Pf growth 96h)
CCOC(=O)Cc1csc(NC(=S)NC(=O)c2cccc([N+](=O)[O-])c2)n1	none
COc1ccc(-n2c(=S)[nH]c3cc(C(=O)NCc4ccco4)ccc3c2=O)c(OC)c1	NS1 inh 13µM, Pf growth 96h inconclusive (no result: Pf growth 48h) | NS1 inh valid inactive
COc1ccc(NC(=O)C(=O)NCc2ccncc2)c(OC)c1	none
COc1ccc(N(CC(=O)NCc2ccc(F)cc2)C(=O)c2snc(C(N)=O)c2N)cc1OC	none
CCOc1ccc(N(CC(=O)Nc2ccccc2C(=O)NC(C)CC)S(C)(=O)=O)cc1 (configuration not stated)	Pf growth 96h inconclusive
Nc1ccc2nc(SCC(=O)Nc3ccc(N4CCOCC4)c(Cl)c3)sc2c1	NS1 inh 10µM, CHX counter 21 | NS1 inh valid inactive
CON(C)c1nc(Oc2ccc(=O)[nH]n2)nc(N(C)C)n1	NS1 inh inconclusive (no result: Pf growth 96h) | NS1 inh valid inactive
Cc1cc(C(=O)CN(Cc2ccc(F)cc2)S(=O)(=O)c2ccc3c(c2)OCCO3)c(C)n1C	NS1 inh 11µM | NS1 inh valid inactive
Cc1ccc(NC2CCCN(C(=O)c3cccc4nccnc34)C2)cc1C (configuration not stated)	none
NC(Cc1c[nH]c2ccccc12)C(=O)NCc1ccccc1 (configuration not stated)	NS1 inh inconclusive | NS1 inh valid inactive
CSc1ccccc1NC(=O)c1ccc([N+](=O)[O-])cc1	Pf growth 48h inconclusive (no result: NS1 inh)
COC(=O)c1ccc(CS(=O)(=O)c2ccccc2C)o1	NS1 inh 1µM | NS1 inh valid inactive
CCCC(=O)NCc1ccccc1Cl	none
O=C(NCc1ccc2c(c1)OCO2)C1CCCN1C(=O)Nc1cccc(Cl)c1 (configuration not stated)	Pf growth 96h inconclusive
O=C(C[n+]1ccc(C(=O)N/N=C/c2ccc(Cl)cc2Cl)cc1)c1ccccc1	Pf growth 96h inconclusive (no result: Pf growth 48h)
Cc1ccc(-c2ccc(S(=O)(=O)N3CCN(C)CC3)cc2)cc1	NS1 inh 11µM (no result: Pf growth 96h) | NS1 inh valid inactive
Cc1onc(-c2ccccc2)c1C(=O)Nc1cccnc1	NS1 inh 6.3µM, Pf growth 96h inconclusive | NS1 inh valid inactive
COc1ccc(-c2cc(C(=O)Nc3nc4ccccc4s3)c3ccccc3n2)cc1OC	NS1 inh 22µM, CHX counter 16, Shiga inhibitor 43 | NS1 inh valid inactive
COCCNC(=O)CCc1ccc(S(=O)(=O)Nc2ccc(C)cc2)cc1	NS1 inh 16µM (no result: Pf growth 96h) | NS1 inh valid inactive
Cc1ccc(CNC(=O)C2CCC(=O)N(CCc3ccccn3)C2)s1 (configuration not stated)	Pf growth 96h inconclusive
Cc1ccc(CC(=O)NCC(O)c2ccccc2)cc1 (configuration not stated)	none
Cc1ccc(S(=O)(=O)N2CC(=NO)C2)cc1	NS1 inh 6.3µM, Pf growth 96h 13µM | NS1 inh valid inactive

High-throughput results deposited in PubChem BioAssay by National Center for Advancing Translational Sciences (NCATS).
